Source: PubChem BioAssay AID624138 (Broad Institute, 2012)
In all, about 17,000 compounds went through this assay and about 35 (0.2%) were called active.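 How the source made its calls: active means compounds whose four printed spots each show fluorescence over background unusually high for their array block, chance value under 7%; inactive means the rest.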 The full list was thinned out, with actives kept by preference.

Target: Signal transducer and activator of transcription 3 (Homo sapiens) (UniProt P40763)
Sequence (P40763 whole entry, looked up): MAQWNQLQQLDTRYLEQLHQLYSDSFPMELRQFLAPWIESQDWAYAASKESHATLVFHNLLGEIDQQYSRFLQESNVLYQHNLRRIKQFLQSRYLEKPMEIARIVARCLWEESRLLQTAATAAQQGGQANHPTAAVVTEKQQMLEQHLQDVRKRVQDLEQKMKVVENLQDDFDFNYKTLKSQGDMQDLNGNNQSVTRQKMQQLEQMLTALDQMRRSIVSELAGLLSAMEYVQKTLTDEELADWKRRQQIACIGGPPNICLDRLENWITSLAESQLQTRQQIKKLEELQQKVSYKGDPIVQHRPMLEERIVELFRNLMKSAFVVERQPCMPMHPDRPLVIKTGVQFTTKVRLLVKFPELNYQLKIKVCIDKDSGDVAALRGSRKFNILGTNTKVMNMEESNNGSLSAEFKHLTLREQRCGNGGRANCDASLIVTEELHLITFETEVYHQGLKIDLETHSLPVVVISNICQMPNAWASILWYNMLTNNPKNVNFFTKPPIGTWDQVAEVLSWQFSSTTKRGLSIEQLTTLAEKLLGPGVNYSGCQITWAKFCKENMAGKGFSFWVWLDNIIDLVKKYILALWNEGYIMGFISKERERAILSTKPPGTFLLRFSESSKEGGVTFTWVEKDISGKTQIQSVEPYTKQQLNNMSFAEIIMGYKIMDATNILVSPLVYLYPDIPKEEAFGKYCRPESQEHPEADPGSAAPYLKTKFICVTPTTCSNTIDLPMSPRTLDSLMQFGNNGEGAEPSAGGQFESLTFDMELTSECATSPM
Assay: small molecules binding His-tagged STAT3 – biochemical, small molecule microarray, single point, set 2, primary screen (AID 624138)
Conditions: anti-His fluorescence

outcome, inactive:
Cc1ccc(Cn2c(NCc3nc4ccccc4n3C)nc3ccccc32)cc1
Cc1cccc(-n2c(SCC(N)=O)nnc2-c2ccncc2)c1C
COc1ccc(NC(=S)NCc2cc(C)n(C)n2)cc1OC
CNC[C@@H]1Oc2ccc(NC(=O)Nc3ccc4c(c3)OCO4)cc2C(=O)N([C@H](C)CO)C[C@@H]1C
C=C1CCC(C)C(C)(CCC2=CC(OC)OC2=O)C/C=C\C=C\1C(=O)O (configuration not stated)
C[C@H]1CN([C@@H](C)CO)C(=O)Cc2cc(NC(=O)Nc3ccc4c(c3)OCO4)ccc2O[C@H]1CN(C)CC1CC1
OC[C@H]1O[C@@H](OCc2ccccc2)[C@H](O[C@@H]2OC[C@](O)(CO)[C@H]2O)[C@@H](O)[C@@H]1O
C[C@@H]1CCCCO[C@H](CN(C)C(=O)Nc2cccc3ccccc23)[C@@H](C)CN([C@H](C)CO)C(=O)c2cc(NS(=O)(=O)c3cccs3)ccc2O1
COC(=O)C1=C[C@H](O[C@@H]2O[C@H](CO)[C@@H](O)[C@H](O)[C@H]2O)C[C@H]2[C@]3(C)C[C@@H](c4ccoc4)OC(=O)[C@H]3CC[C@@]12C
COC(=O)c1c(NC(=O)c2cc(-c3ccccn3)nc3ccc(Br)cc23)sc(C(=O)N(C)C)c1C
Cc1ccc(-c2cc(C(F)(F)F)n3nc(C(=O)NCCN4CCOCC4)c(Cl)c3n2)cc1
C[C@@H]1CN([C@@H](C)CO)C(=O)CCCn2cc(nn2)CO[C@H]1CN(C)Cc1cccc2c1OCCCO2
C[C@@H]1CN([C@H](C)CO)C(=O)c2cc(NC(=O)Nc3ccccc3)ccc2O[C@@H]1CN(C)Cc1ccc(Cl)c(Cl)c1
COCCCNC(=O)[C@@]1(Cc2ccccc2)COC(c2ccc(OCCCO)cc2)=N1
CC(C)(C)[C@H]1C=C(C(=O)NCc2ccccc2)O[C@@H](OCc2ccc(CO)cc2)C1
C[C@H]1CN([C@@H](C)CO)C(=O)Cc2cc(NC(=O)Nc3cccc4ccccc34)ccc2O[C@H]1CN(C)CC1CC1
C[C@H]1CN([C@@H](C)CO)C(=O)c2cc(NC(=O)Nc3ccccc3)ccc2O[C@@H]1CN(C)C(=O)Nc1ccccc1
NC(=O)CSc1nnc(-c2ccccc2F)n1-c1ccccc1
CC(Oc1ccccc1)C(=O)N[C@@H]1C(=O)N2[C@@H]1SC(C)(C)[C@@H]2C(=O)O (some centres not stated)
C[C@@H]1CN([C@H](C)CO)C(=O)Cc2cc(NC(=O)CCN3CCOCC3)ccc2O[C@H]1CN(C)Cc1ccncc1
Cc1noc(C)c1NC(=O)Nc1ccc2c(c1)CC(=O)N([C@H](C)CO)C[C@H](C)[C@H](CN(C)C(=O)NC(C)C)O2
C[C@@H]1CCCCO[C@@H](CN(C)C(=O)c2ccccc2)[C@H](C)CN([C@@H](C)CO)C(=O)c2cc(NS(=O)(=O)c3cn(C)cn3)ccc2O1
COC(=O)c1ccccc1NC(=O)CNS(=O)(=O)c1cc(Cl)ccc1Cl
CC1(C)CC[C@@]2(C(=O)O)C(C1)C1=CCC3[C@@]4(C)CC[C@H](O)C(C)(C)C4CC[C@@]3(C)[C@]1(C)C[C@H]2O (some centres not stated)
Cc1noc(C)c1NC(=O)Nc1ccc2c(c1)CC(=O)N([C@H](C)CO)C[C@@H](C)[C@H](CN(C)S(=O)(=O)c1cccs1)O2
COc1ccc(S(=O)(=O)N2CCN(c3ccccn3)CC2)cc1N(C)S(=O)(=O)c1ccccc1
CC(C)NC(=O)Nc1ccc2c(c1)CC(=O)N([C@@H](C)CO)C[C@@H](C)[C@H](CN(C)Cc1ccc(C(F)(F)F)cc1)O2
C[C@H](CO)N1C[C@H](C)[C@H](CN(C)Cc2ccc(C(=O)O)cc2)Oc2c(NC(=O)C3CCOCC3)cccc2C1=O
COC(=O)c1c(NC(=O)c2cc(-c3ccccn3)nc3c(C)cc(C)cc23)sc(C)c1C
CN(C)c1nc(Nc2nc3ccccc3[nH]2)nc(N(C)C)n1
COc1ccc(S(=O)(=O)Nc2ccc3c(c2)C(=O)N([C@H](C)CO)C[C@H](C)[C@@H](CN(C)S(C)(=O)=O)OCCCC[C@@H](C)O3)cc1
OC(CCCN1CCN(c2ncc(F)cn2)CC1)c1ccc(F)cc1 (configuration not stated)
COc1ccc(-c2oc3cc(OC)ccc3c2C(=O)c2ccc(C#N)cc2)cc1
C[C@@H]1CC[C@]2(C(=O)O)CC[C@]3(C)C(=CCC4[C@@]5(C)CC[C@H](O)[C@](C)(C(=O)O)C5CC[C@]43C)C2[C@]1(C)O (some centres not stated)
Cc1noc(C)c1S(=O)(=O)Nc1ccc2c(c1)C(=O)N([C@H](C)CO)C[C@H](C)[C@H](CN(C)C(=O)CCC(F)(F)F)OCCCC[C@H](C)O2
C[C@@H]1CN([C@@H](C)CO)C(=O)c2cc(NC(=O)Nc3cccc4ccccc34)ccc2O[C@@H]1CN(C)C(=O)NC1CCCCC1
Cc1noc(C)c1NC(=O)Nc1cccc2c1O[C@H](CN(C)C(=O)Nc1c(C)noc1C)[C@@H](C)CN([C@@H](C)CO)C2=O
C[C@@H]1CCCCO[C@@H](CN(C)Cc2ccncc2)[C@H](C)CN([C@@H](C)CO)C(=O)c2cc(N(C)C)ccc2O1
C[C@H](CO)N1C[C@H](C)[C@H](CN(C)S(=O)(=O)c2cn(C)cn2)Oc2ccc(N(C)C)cc2C1=O
Cc1ccc(C(=O)C2C(=O)C(=O)N(Cc3cccnc3)C2c2ccc(Cl)c(Cl)c2)o1 (configuration not stated)
CNC[C@@H]1Oc2c(NC(=O)Nc3ccccc3)cccc2C(=O)N([C@@H](C)CO)C[C@@H]1C
C[C@H]1CN([C@@H](C)CO)C(=O)CCCn2nncc2CO[C@H]1CN(C)Cc1ccccc1
Cc1cc(OCC(=O)Nc2ccccc2C(N)=O)cc(C)c1Br
C[C@@H]1CCCCO[C@H](CN(C)C(=O)C2CCCCC2)[C@@H](C)CN([C@@H](C)CO)C(=O)c2cc(NC(=O)Nc3ccccc3)ccc2O1
C=C1C(=C/C=C2\CCC[C@]3(C)[C@@H]([C@H](C)CCCC(C)(C)O)CC[C@@H]23)C[C@@H](O)C[C@@H]1O
CC(C)NC(=O)Nc1ccc2c(c1)C(=O)N([C@H](C)CO)C[C@H](C)[C@@H](CN(C)C(=O)CCCN(C)C)OCCCC[C@@H](C)O2
C[C@@H]1CCCCO[C@H](CN(C)C(=O)Nc2ccccc2)[C@H](C)CN([C@H](C)CO)C(=O)c2cc(N(C)C)ccc2O1
CC(C)NC(=O)Nc1ccc2c(c1)C(=O)N([C@H](C)CO)C[C@H](C)[C@H](CN(C)Cc1ccc(C(=O)O)cc1)OCCCC[C@@H](C)O2
C[C@H]1CCCCO[C@@H](CN(C)Cc2ccccc2)[C@@H](C)CN([C@@H](C)CO)C(=O)c2cc(NC(=O)CCCN(C)C)ccc2O1
CCn1c(SCC(=O)O)nnc1-c1ccc(OC)cc1
C[C@@H]1CN([C@@H](C)CO)C(=O)c2cc(N(C)C)ccc2O[C@@H](C)CCCCO[C@H]1CN(C)C(=O)CCCN(C)C
Cc1noc(C)c1S(=O)(=O)Nc1ccc2c(c1)C(=O)N([C@@H](C)CO)C[C@@H](C)[C@@H](CN(C)C)O2
COc1ccc(-c2cnc3c(-c4ccsc4)cnn3c2)cc1
O=C(NCc1ccco1)c1nc2ncccn2n1
CC(C)(O)C(O)COc1c2occc2cc2ccc(=O)oc12 (configuration not stated)
C[C@@H]1CN([C@H](C)CO)C(=O)CCCn2nncc2CO[C@@H]1CN(C)C
Cc1ccc(NC(=O)CSc2ncn[nH]2)c(C)c1
COc1c(Br)cc2c(cc(C)n2-c2ccccc2)c1OCC(O)CNC(C)C (configuration not stated)
C[C@@H]1CN([C@H](C)CO)C(=O)c2cc(NC(=O)Nc3ccccc3)ccc2O[C@@H](C)CCCCO[C@@H]1CN(C)Cc1ccncc1
C[C@H](CO)N1C[C@H](C)[C@H](CN(C)S(=O)(=O)c2ccc(F)cc2)Oc2ncc(-c3ccc(F)cc3)cc2C1=O
OCc1nc2ccccc2n1CCOc1cccc(Cl)c1
Cn1c(Cc2csc(N)n2)nnc1SC/C=C/c1ccccc1
C[C@H](CO)N1C[C@H](C)[C@@H](CN(C)S(=O)(=O)c2ccc(Cl)cc2)Oc2ccc(NS(=O)(=O)c3cccs3)cc2CC1=O
C[C@@H]1CN([C@H](C)CO)C(=O)c2cc(NS(=O)(=O)c3ccccc3)ccc2O[C@@H](C)CCCCO[C@@H]1CN(C)C(=O)CCC(F)(F)F
C[C@H]1CCCCO[C@H](CN(C)Cc2ccccc2)[C@@H](C)CN([C@@H](C)CO)C(=O)c2cc(NS(C)(=O)=O)ccc2O1
Cc1ccc(S(=O)(=O)N(C)C[C@H]2Oc3ccc(NC(=O)CCC(F)(F)F)cc3C(=O)N([C@@H](C)CO)C[C@H]2C)cc1
C[C@@H]1CN([C@@H](C)CO)C(=O)Cc2cc(NS(C)(=O)=O)ccc2O[C@@H]1CN(C)Cc1ccc2c(c1)OCO2
